Among the data in PubChem BioAssay (NCI) are growth inhibition values, retold here.

Assay [1] is described as follows: NCI Yeast Anticancer Drug Screen. Data for the rad50 strain (AID 155).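 Also: 0% = growth of vehicle-only cultures of the same strain.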 The conditions noted are these: S. cerevisiae rad50 strain growth inhibition, active compounds read high. The gist of the method:
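DNA repair mutant yeast, compound exposure, growth read-out; inhibition is taken relative to vehicle.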

Assay [2] in a line: NCI Yeast Anticancer Drug Screen. Data for the mec2-1 strain (AID 157). The conditions noted are these: S. cerevisiae mec2-1 strain, active compounds read high. The essentials: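 Test agents were screened against the mec2-1 yeast strain, with defined DNA repair or cell cycle alteration. Growth was scored as inhibition against vehicle-only controls.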
Assay [3] can be described thus: NCI Yeast Anticancer Drug Screen. Data for the sgs1 mgt1 strain (AID 161).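 Also: 0% = growth of cultures given vehicle only.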 The conditions noted are these: S. cerevisiae sgs1 mgt1 strain, active compounds read high. The essentials: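 Inhibition of yeast growth, normalised to vehicle-treated controls, is reported for a strain bearing genetic alterations in DNA damage repair.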
Assay [4] is described as follows: NCI Yeast Anticancer Drug Screen. Data for the cln2 rad14 strain (AID 165).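 Also: 0% = growth equal to vehicle treated cultures.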 The conditions noted are these: S. cerevisiae cln2 rad14 strain, active compounds read high. The gist of the method:
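Growth of compound-exposed yeast (cln2 rad14 genotype) measured and expressed as inhibition relative to vehicle.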

The nature of assay [5]: NCI Yeast Anticancer Drug Screen. Data for the bub3 strain (AID 167). The conditions noted are these: S. cerevisiae bub3 mutant strain, active compounds read high. The gist of the method:
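In this screen, a yeast mutant lacking normal mitotic checkpoint function is challenged with compound. Relative growth versus vehicle gives the inhibition value.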

Assay [6] can be described thus: NCI Yeast Anticancer Drug Screen. Data for the mlh1 rad18 strain (AID 175). The conditions noted are these: S. cerevisiae mlh1 rad18 strain growth inhibition, active compounds read high. The essentials:
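In this whole-cell yeast screen, a strain with altered DNA damage repair is challenged with compound, and its growth is measured against matched vehicle-treated controls.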

The mark [7] stands for this setting: at 5.0 µM (retest, dose inferred, filed as 0.5).
The mark [8] stands for this setting: at 50.0 µM (retest, dose inferred, filed as 5.0).

SMILES strings stand for the structures. The panel holds about 79,000 compounds, 15% with a hit somewhere; the sample as a whole holds those more often. Unmarked numbers belong to inactive results. Calls of active or inactive are those of the source. Rule as the data show it: active = growth inhibition above about 70%; inactive = the rest.

As for `Cc1cc(Cl)c2c(c1)C(=O)/C(=C/c1ccc(Cl)cc1)O2`, the growth inhibition was 5% in assay [1] (setting [7]); 99% (active) in assay [1] (setting [8]); 88.3% (active) in assay [1] (at 50.0 µM); 18% in assay [2] (setting [7]); 99% (active) in assay [2] (setting [8]); 90% (active) in assay [2] (at 50.0 µM). Besides, the growth inhibition in assay [3] (setting [7]) was -17%; in assay [3] (setting [8]), 99% (active); in assay [3] (at 50.0 µM), 84.1% (active); in assay [4] (setting [7]) it was 26%; in assay [4] (setting [8]), 99% (active); in assay [4] (at 50.0 µM), 89.2% (active). Further, the growth inhibition in assay [5] (setting [7]) was -22%; in assay [5] (setting [8]), 98% (active); in assay [5] (at 50.0 µM) it was 88.7% (active); in assay [6] (setting [7]), 13%; in assay [6] (setting [8]), 99% (active); in assay [6] (at 50.0 µM), 85.3% (active).
Regarding `COc1ccc(/C=C\Cc2cc3c(cc2OCCO)OCO3)cc1`, the growth inhibition was 3% in assay [1] (setting [7]); 92% (active) in assay [1] (setting [8]); 96.7% (active) in assay [1] (at 50.0 µM); 7% in assay [2] (setting [7]); 95% (active) in assay [2] (setting [8]); 96.7% (active) in assay [2] (at 50.0 µM). In addition, the growth inhibition was 7% in assay [3] (setting [7]); 97% (active) in assay [3] (setting [8]); 97.8% (active) in assay [3] (at 50.0 µM); 1% in assay [4] (setting [7]); 82% (active) in assay [4] (setting [8]); 69.6% in assay [4] (at 50.0 µM). Further, the growth inhibition was -1% in assay [5] (setting [7]); 96% (active) in assay [5] (setting [8]); 85.6% (active) in assay [5] (at 50.0 µM); -2% in assay [6] (setting [7]); 97% (active) in assay [6] (setting [8]); 97.2% (active) in assay [6] (at 50.0 µM).
On to `CC(=O)N(C)NC(=O)c1ccccc1`, for which the growth inhibition was 1% in assay [1] (setting [7]); -6% in assay [1] (setting [8]); 10.4% in assay [1] (at 50.0 µM); -1% in assay [2] (setting [7]); 2% in assay [2] (setting [8]); -12.8% in assay [2] (at 50.0 µM). Also, the growth inhibition was 1% in assay [3] (setting [7]); -4% in assay [3] (setting [8]); -10.2% in assay [3] (at 50.0 µM); -8% in assay [4] (setting [7]); 5% in assay [4] (setting [8]); 27.3% in assay [4] (at 50.0 µM). Also, the growth inhibition is -2% in assay [5] (setting [7]); -1% in assay [5] (setting [8]); 12.9% in assay [5] (at 50.0 µM); 0% in assay [6] (setting [7]); -5% in assay [6] (setting [8]); -4.7% in assay [6] (at 50.0 µM).
Turning to `CCC(C)CNCCCCCNc1cc(OC)cc2cccnc12` (stereo not given), the growth inhibition in assay [1] (setting [7]) was 37%; in assay [1] (setting [8]) it was 67%; in assay [1] (at 50.0 µM), 45.5%; in assay [2] (setting [7]) it was 35%; in assay [2] (setting [8]), 62%; in assay [2] (at 50.0 µM) it was 43.9%. Besides, the growth inhibition is 38% in assay [3] (setting [7]); 87% (active) in assay [3] (setting [8]); 66.5% in assay [3] (at 50.0 µM); 47% in assay [4] (setting [7]); 57% in assay [4] (setting [8]); 48.2% in assay [4] (at 50.0 µM). In addition, the growth inhibition in assay [5] (setting [7]) was 39%; in assay [5] (setting [8]), 75% (active); in assay [5] (at 50.0 µM), 90.3% (active); in assay [6] (setting [7]), 29%; in assay [6] (setting [8]), 53%; in assay [6] (at 50.0 µM), 70.3% (active).
Consider `[O-]c1c2cc(-[n+]3c(-c4ccccc4)cc(-c4ccccc4)cc3-c3ccccc3)cc1CO[C@@H](c1ccccc1)[C@H](c1ccccc1)OCCOCCO[C@@H](c1ccccc1)[C@H](c1ccccc1)OC2`, for which the growth inhibition was 97% (active) in assay [1] (setting [7]); 95% (active) in assay [1] (setting [8]); 87.5% (active) in assay [1] (at 50.0 µM); 98% (active) in assay [2] (setting [7]); 95% (active) in assay [2] (setting [8]); 91.4% (active) in assay [2] (at 50.0 µM). The growth inhibition in assay [3] (setting [7]) was 98% (active); in assay [3] (setting [8]), 97% (active); in assay [3] (at 50.0 µM) it was 88.4% (active); in assay [4] (setting [7]) it was 95% (active); in assay [4] (setting [8]), 97% (active); in assay [4] (at 50.0 µM), 88.6% (active). Besides, the growth inhibition in assay [5] (setting [7]) is 97% (active); in assay [5] (setting [8]), 72% (active); in assay [5] (at 50.0 µM), 89% (active); in assay [6] (setting [7]), 98% (active); in assay [6] (setting [8]), 94% (active); in assay [6] (at 50.0 µM), 29.6%.
As for `CC(C)(C)OC(=O)N(CCCCNCc1ccc2ccccc2c1)CCCNCc1ccc2ccccc2c1`, the growth inhibition was 17% in assay [1] (setting [7]); 99% (active) in assay [1] (setting [8]); 91% (active) in assay [1] (at 50.0 µM); 19% in assay [2] (setting [7]); 99% (active) in assay [2] (setting [8]); 92.6% (active) in assay [2] (at 50.0 µM). The growth inhibition in assay [3] (setting [7]) was -7%; in assay [3] (setting [8]), 99% (active); in assay [3] (at 50.0 µM), 76.5% (active); in assay [4] (setting [7]), 3%; in assay [4] (setting [8]) it was 98% (active); in assay [4] (at 50.0 µM), 89% (active). Moreover, the growth inhibition in assay [5] (setting [7]) was 18%; in assay [5] (setting [8]), 97% (active); in assay [5] (at 50.0 µM) it was 90.5% (active); in assay [6] (setting [7]), 26%; in assay [6] (setting [8]), 99% (active); in assay [6] (at 50.0 µM) it was 91% (active).
For `COc1cc(NCCCCCNC2CCCCC2)c2ncccc2c1`, the growth inhibition was 2% in assay [1] (setting [7]); 64% in assay [1] (setting [8]); 83.2% (active) in assay [1] (at 50.0 µM); -4% in assay [2] (setting [7]); 17% in assay [2] (setting [8]); 46.5% in assay [2] (at 50.0 µM). The growth inhibition in assay [3] (setting [7]) is 21%; in assay [3] (setting [8]) it was 63%; in assay [3] (at 50.0 µM), 74.1% (active); in assay [4] (setting [7]), 7%; in assay [4] (setting [8]), 32%; in assay [4] (at 50.0 µM) it was 19.9%. Also, the growth inhibition in assay [5] (setting [7]) was 14%; in assay [5] (setting [8]), 57%; in assay [5] (at 50.0 µM) it was 83.6% (active); in assay [6] (setting [7]), -18%; in assay [6] (setting [8]) it was 27%; in assay [6] (at 50.0 µM), 74.2% (active).
With `CCc1ccc(N(C(C)=O)C2=C(Cl)C(=O)c3ccccc3C2=O)cc1`, the growth inhibition is 99% (active) in assay [1] (setting [7]); 99% (active) in assay [1] (setting [8]); 98.4% (active) in assay [1] (at 50.0 µM); 100% (active) in assay [2] (setting [7]); 99% (active) in assay [2] (setting [8]); 91% (active) in assay [2] (at 50.0 µM). Further, the growth inhibition was 100% (active) in assay [3] (setting [7]); 100% (active) in assay [3] (setting [8]); 99.2% (active) in assay [3] (at 50.0 µM); 99% (active) in assay [4] (setting [7]); 99% (active) in assay [4] (setting [8]); 77% (active) in assay [4] (at 50.0 µM). The growth inhibition in assay [5] (setting [7]) is 99% (active); in assay [5] (setting [8]) it was 100% (active); in assay [5] (at 50.0 µM), 67.9%; in assay [6] (setting [7]) it was 100% (active); in assay [6] (setting [8]) it was 99% (active); in assay [6] (at 50.0 µM), 98.7% (active).
In the case of `[Cl][Sn]([O][Sn]([Cl])([c]1ccccc1)[CH]1CCCCC1)([c]1ccccc1)[CH]1CCCCC1` (stereo not given), the growth inhibition in assay [1] (setting [7]) was 6%; in assay [1] (setting [8]), 97% (active); in assay [1] (at 50.0 µM), 88% (active); in assay [2] (setting [7]), 7%; in assay [2] (setting [8]), 99% (active); in assay [2] (at 50.0 µM) it was 90.3% (active). The growth inhibition is 12% in assay [3] (setting [7]); 99% (active) in assay [3] (setting [8]); 90.8% (active) in assay [3] (at 50.0 µM); -11% in assay [4] (setting [7]); 98% (active) in assay [4] (setting [8]); 90.1% (active) in assay [4] (at 50.0 µM). The growth inhibition in assay [5] (setting [7]) was 2%; in assay [5] (setting [8]) it was 99% (active); in assay [5] (at 50.0 µM), 89.6% (active); in assay [6] (setting [7]), 5%; in assay [6] (setting [8]), 97% (active); in assay [6] (at 50.0 µM), 92% (active).
Take `Nc1c(Cl)[nH]c(C(F)(F)F)nc1=S`: the growth inhibition in assay [1] (setting [7]) was -2%; in assay [1] (setting [8]), -7%; in assay [1] (at 50.0 µM), 5.2%; in assay [2] (setting [7]), -7%; in assay [2] (setting [8]) it was -1%; in assay [2] (at 50.0 µM), -4.75%. Moreover, the growth inhibition in assay [3] (setting [7]) was -9%; in assay [3] (setting [8]), -7%; in assay [3] (at 50.0 µM), -2.45%; in assay [4] (setting [7]), -7%; in assay [4] (setting [8]), 4%; in assay [4] (at 50.0 µM) it was 15.3%. Also, the growth inhibition in assay [5] (setting [7]) was -3%; in assay [5] (setting [8]) it was 10%; in assay [5] (at 50.0 µM), -9.45%; in assay [6] (setting [7]), 0%; in assay [6] (setting [8]), 1%; in assay [6] (at 50.0 µM) it was 23.3%.
